About 79,000 compounds went through this panel and 15% of them were active in at least one assay; those are over-represented in the sample as a whole. Unmarked numbers belong to inactive results. The source made the active and inactive calls. No stated cut-off is given here; in the data, active means growth inhibition above about 70%; inactive means the rest.
Assays:
[1] = NCI Yeast Anticancer Drug Screen. Data for the rad50 strain (AID 155);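 further: 0% = growth of vehicle-only cultures of the same strain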; conditions: S. cerevisiae rad50 strain growth inhibition, active compounds read high
Outline: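 A DNA repair-deficient yeast mutant serves as the test organism; compound-induced growth inhibition is calculated against vehicle-treated cells.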

[2] = NCI Yeast Anticancer Drug Screen. Data for the mec2-1 strain (AID 157); conditions: S. cerevisiae mec2-1 strain, active compounds read high
Outline: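 Readout is yeast growth inhibition, normalised to vehicle-treated controls, in the mec2-1 strain exposed to compound.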

[3] = NCI Yeast Anticancer Drug Screen. Data for the sgs1 mgt1 strain (AID 161);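 further: 0% = growth of cultures given vehicle only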; conditions: S. cerevisiae sgs1 mgt1 strain, active compounds read high
Outline: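 Growth of a repair-deficient yeast mutant was monitored after compound treatment and expressed as inhibition relative to vehicle-treated cultures.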

[4] = NCI Yeast Anticancer Drug Screen. Data for the cln2 rad14 strain (AID 165);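 further: 0% = growth equal to vehicle treated cultures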; conditions: S. cerevisiae cln2 rad14 strain, active compounds read high
Outline: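 Relative to vehicle controls, growth inhibition of compound-treated cln2 rad14 yeast was recorded.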

[5] = NCI Yeast Anticancer Drug Screen. Data for the bub3 strain (AID 167); conditions: S. cerevisiae bub3 mutant strain, active compounds read high
Outline: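 Inhibition values come from growth of compound-treated mutant yeast normalised to vehicle-treated controls.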

[6] = NCI Yeast Anticancer Drug Screen. Data for the mlh1 rad18 strain (AID 175); conditions: S. cerevisiae mlh1 rad18 strain growth inhibition, active compounds read high
Outline: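 Test agents were incubated with a yeast strain of defined genotype (DNA damage repair defect). Inhibition of growth was derived by comparison with vehicle-exposed cultures.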

[7] = at 5.0 µM (retest, dose inferred, filed as 0.5)
[8] = at 50.0 µM (retest, dose inferred, filed as 5.0)

Structure (SMILES)	growth inhibition [1, 7] [%]	growth inhibition [1, 8]	growth inhibition ([1]; at 50.0 µM)	growth inhibition [2, 7] [%]	growth inhibition [2, 8]	growth inhibition ([2]; at 50.0 µM)	growth inhibition [3, 7] [%]	growth inhibition [3, 8]	growth inhibition ([3]; at 50.0 µM)	growth inhibition [4, 7] [%]	growth inhibition [4, 8]	growth inhibition ([4]; at 50.0 µM)	growth inhibition [5, 7]	growth inhibition [5, 8]	growth inhibition ([5]; at 50.0 µM)	growth inhibition [6, 7] [%]	growth inhibition [6, 8]	growth inhibition ([6]; at 50.0 µM)
COc1cc(Cc2n[nH]c(=S)n2-c2ccccc2)c(S(N)(=O)=O)cc1OC	4	4%	10.1%	1	4%	0.85%	9	-16%	-2.75%	0	4%	8.55%	-2%	3%	0.15%	0	-62%	11.4%
[O-]c1c(-c2cccc3ccccc23)sc(-c2cccc3ccccc23)[n+]1-c1ccccc1	5	92% (active)	70.7% (active)	10	95% (active)	55.2%	8	92% (active)	50.1%	-2	93% (active)	52.6%	-2%	93% (active)	46.1%	5	92% (active)	78.7% (active)
O=C(O)/C=C/C(=O)c1ccccc1	7	76% (active)	15.1%	5	72% (active)	57.5%	3	66%	46.3%	-3	13%	3.6%	-6%	71% (active)	67.2%	6	80% (active)	72% (active)
CCCCCCCCCCCCCCNCCN	23	29%	88.1% (active)	46	33%	91% (active)	53	97% (active)	92.5% (active)	27	97% (active)	88.7% (active)	84% (active)	96% (active)	89.5% (active)	25	29%	88.5% (active)
NC(=S)Nc1ccccc1O	6	43%	50.5%	-10	19%	50.9%	6	15%	40.9%	0	21%	8.25%	17%	72% (active)	80.3% (active)	14	46%	59.2%
CC[N+](C)(CC)CCC[n+]1c(-c2ccccc2)c2cc(N)ccc2c2ccc(N)cc21	60	90% (active)	94.6% (active)	1	27%	44.2%	-2	33%	68.9%	-3	19%	24.9%	-7%	9%	18.9%	4	49%	82% (active)
Oc1c(Br)cc(Br)cc1-c1ccccc1	0	99% (active)	98.1% (active)	9	100% (active)	99.5% (active)	2	99% (active)	99.5% (active)	-5	100% (active)	99.2% (active)	-5%	100% (active)	99.3% (active)	-8	99% (active)	99.3% (active)
O=C(CSc1nnc(Cc2ccccc2)o1)Nc1cccc(Cl)c1	-20	91% (active)	77% (active)	14	85% (active)	70% (active)	-2	86% (active)	82.2% (active)	24	91% (active)	78% (active)	1%	95% (active)	77.5% (active)	9	93% (active)	78.8% (active)
O=c1ccc2c(COc3ccc(Cl)cc3Cl)c3ccc(O)cc3oc-2c1	-4	15%	78.5% (active)	-3	-1%	45.8%	-2	12%	73.9% (active)	9	12%	26.7%	-4%	1%	25.1%	-6	4%	60.1%
O=S(=O)(c1ccc(NC(=S)NCc2ccncc2)cc1)N1CCCCC1	-30	-2%	15.5%	-11	-43%	-13.6%	-14	-13%	10.7%	2	16%	5.3%	-31%	-18%	9.35%	-27	-8%	6.9%

— PubChem BioAssay (NCI)
